# Over roughly 9,900 sequences, “r (bound/input frequency ratio)” has its median near 0.7; the highest 2% begin near 6.5. The list comes from a sample in which the highest values are over-represented; it also holds similar and randomly drawn sequences.
# B1: ENSMUSG00000058297.560|Spock2|93:97;225:231 (ssRNA)
# RNA: GGGAGUUCUACAGUCCGACGAUCGCUUCGAUAUCCGCAUGCUAACCUGGGGGUGCAAAAGGAGAUUCAAGACAUCCGUACCAAGUCAGGCAGAGCUACCCGCUUCUCAGCCCGUGUCCCACUUAAAACCGUCCGAACACAAAUCACUGAGCUUAGAGUUAAACAUUGUGGUCAAGUGCUUGGGUUCCGUCUGUAGAUUUAAGUGCUGACGUUGUAUCUCUCAGUAAUUUUAGAUGUCUUUUAAAAAAUCUGAACAAGUGUUAGACCCCACACACCGUUGGUGGGCACUCAAGCAUCCCGUGGGCUCUUGCGGUCGCACUAGUGUGGAAUUCUCGGGUGUCAAGG
# B2: ENSMUSG00000042529.275|Kcnj12 (ssRNA)
# RNA: GGGAGUUCUACAGUCCGACGAUCGCUUCGAUAUCCGCAUGCUAUUACCUGCCACUCACCUCUCUAUCUAGUUGUCGAGUCUAGGGAAGGGCAGAGGGUGGGUCCUGGCCACUGGGUGCCACUGUGGGAGCCGGGGCACCUGUCAUUCUUUCUGAGUAGGUGGGCCUGUAUCCAGAGCAGGGUCUAGGGGCUCCUGCUCCCGGCUCAUCUCAGUGGCCUGAAGCAUUCAAAACUCUAGCCAGCCCCAUCCUCCUCCCUGCCAGAAUGGUCCAGUCCCUGGGCCCUGCUGGAGAGCAGCUCAAACCUCUUGCGGUCGCACUAGUGUGGAAUUCUCGGGUGUCAAGG
# B3: ENSMUSG00000042529.296|Kcnj12 (ssRNA)
# RNA: GGGAGUUCUACAGUCCGACGAUCGCUUCGAUAUCCGCAUGCUAUCCAGAGCAGGGUCUAGGGGCUCCUGCUCCCGGCUCAUCUCAGUGGCCUGAAGCAUUCAAAACUCUAGCCAGCCCCAUCCUCCUCCCUGCCAGAAUGGUCCAGUCCCUGGGCCCUGCUGGAGAGCAGCUCAAACUGCCUUUCAUCUCUGCCAAAGGCAGGCAGAUGCUGUAUUUUCAAAUUCUCCUGCCCUCUUUUCCCCUUUUUCCCUGUAUUUAUUUAUUGCUUGUGCUAAAGACCAAACUAGCCGCCCCCUUUAGUGCUCUUGCGGUCGCACUAGUGUGGAAUUCUCGGGUGUCAAGG
# B4: ENSMUSG00000090935.16|Synj2bp (ssRNA)
# RNA: GGGAGUUCUACAGUCCGACGAUCGCUUCGAUAUCCGCAUGCUAAUAUGAACGGACGGGUGGAUUAUUUAGUCACGGAGGAAGAGAUCAACCUGACGAGAGGACCUUCGGGUAAAUGGCCAAGAUCUGAAGAACCUGCUGCACCAAGAUGCUGUAGACCUCUUCCGUAAUGCGGGAUGUGCUGUGUCCCUGAGAGUACAGCACAGGUUACCAGUGCAGAAUGGACCUAUAGUACAUCGAGGUGAAGGAGAGCCAAGUGGAGUUCCUGUAGCUAUGGUGCUGCUACCAGUGUUUGCCCUCACCAUCUCUUGCGGUCGCACUAGUGUGGAAUUCUCGGGUGUCAAGG
# B5: ENSMUSG00000061578.1096|Ksr2 (ssRNA)
# RNA: GGGAGUUCUACAGUCCGACGAUCGCUUCGAUAUCCGCAUGCUAAGAAGGCUGGGGGAGCUUUCAGGGGUGUGGCCAGUUAUGUACAGAUGUGAAGCUGAGGUCUGAAGGAAAUGGAGGAAGUAGGAAGAUCAGACUGGUUGAAUUAGAAGUCUGUCACUCUAGGUGCUAAGUGACCUUGGACCCAGUCAGUUCUUGGAUUUCUGUUGUAGCCCAGGCUAGCCUCGAACCCUUGAUCCUCCUGUUCCUGGUAGAGAAACAGCCACUAAAUGGUGGGAUAGAAUGUGACUGCUCUAUCCCCGAUCCUCUUGCGGUCGCACUAGUGUGGAAUUCUCGGGUGUCAAGG
# B6: ENSMUSG00000029636.193|Wasf3 (ssRNA)
# RNA: GGGAGUUCUACAGUCCGACGAUCGCUUCGAUAUCCGCAUGCUAAGCCAGUUGCCCGGGCAGAGACCUGACUUCCCCUCUCCUGCCCUGAUCCUUUUUACCAAAUGGCGAUUCCAUAGUCCUGGCUGAGGCAGGGGCUCAAAGUCCAGUGUCUGCUUUGCAAUUCUGGAAGGACAGCUGCUUAUUUAAAUAAGUCUGUGAUAUCCGCAGGCUUGGGUUACAGGGAGGACCUUGCAGAGGGACCAGGACACUGCCUUCCCUUAGGUGCAUUAUUUACGUGGCCUGCAGCUCUUAAUAUCUCUCACCUCUUGCGGUCGCACUAGUGUGGAAUUCUCGGGUGUCAAGG
# B7: ENSMUSG00000058297.30|Spock2 (ssRNA)
# RNA: GGGAGUUCUACAGUCCGACGAUCGCUUCGAUAUCCGCAUGCUACAGGCAACUUAGCAAAUGGAUCCGGAAGUCAGUGCGGAGGACCCUGGCUCCAGUGGGGGAGGACUGGGGAGUGUGGCUUGUGUGUAUGUGUGAUAUGAGAUGUGUGUGUAUGAUGUGAGAUGUGAGUGUGUGAUGUGAGAUGUGUGUAUGUGAGAUGUGUGUGUGUGUGUGUGUGUGUGUGAUGUGAGUCACCCAAAGGUCCCUAUGUUAUUGAUUUUCAAAUGCACACUUUCACACACAAGGAUACACUAACAGACCAACUCUUGCGGUCGCACUAGUGUGGAAUUCUCGGGUGUCAAGG
# B8: ENSMUSG00000058297.30|Spock2|71:75;79:92;101:112;126:132;141:150;156:181 (ssRNA)
# RNA: GGGAGUUCUACAGUCCGACGAUCGCUUCGAUAUCCGCAUGCUACAGGCAACUUAGCAAAUGGAUCCGGAAGUCAGUGCGGAGGACCCUGGCUCCAGUGGGGGAGGACUGGGGACACACGCUACACACAUACACACAUAUGAGAACACACACAUACAUGUGAGAUGUGACACACACAUGUGAGAACACACAUACUGAGAACACACACACACACACACACACACACAUGUGAGUCACCCAAAGGUCCCUAUGUUAUUGAUUUUCAAAUGCACACUUUCACACACAAGGAUACACUAACAGACCAACUCUUGCGGUCGCACUAGUGUGGAAUUCUCGGGUGUCAAGG
# B9: ENSMUSG00000058297.31|Spock2 (ssRNA)
# RNA: GGGAGUUCUACAGUCCGACGAUCGCUUCGAUAUCCGCAUGCUAACUUAGCAAAUGGAUCCGGAAGUCAGUGCGGAGGACCCUGGCUCCAGUGGGGGAGGACUGGGGAGUGUGGCUUGUGUGUAUGUGUGAUAUGAGAUGUGUGUGUAUGAUGUGAGAUGUGAGUGUGUGAUGUGAGAUGUGUGUAUGUGAGAUGUGUGUGUGUGUGUGUGUGUGUGUGAUGUGAGUCACCCAAAGGUCCCUAUGUUAUUGAUUUUCAAAUGCACACUUUCACACACAAGGAUACACUAACAGACCAAAAUCAACUCUUGCGGUCGCACUAGUGUGGAAUUCUCGGGUGUCAAGG
# Biological target: TDP-43 (Homo sapiens, UniProt Q13148 1-414)
# Sequence (Q13148 whole entry): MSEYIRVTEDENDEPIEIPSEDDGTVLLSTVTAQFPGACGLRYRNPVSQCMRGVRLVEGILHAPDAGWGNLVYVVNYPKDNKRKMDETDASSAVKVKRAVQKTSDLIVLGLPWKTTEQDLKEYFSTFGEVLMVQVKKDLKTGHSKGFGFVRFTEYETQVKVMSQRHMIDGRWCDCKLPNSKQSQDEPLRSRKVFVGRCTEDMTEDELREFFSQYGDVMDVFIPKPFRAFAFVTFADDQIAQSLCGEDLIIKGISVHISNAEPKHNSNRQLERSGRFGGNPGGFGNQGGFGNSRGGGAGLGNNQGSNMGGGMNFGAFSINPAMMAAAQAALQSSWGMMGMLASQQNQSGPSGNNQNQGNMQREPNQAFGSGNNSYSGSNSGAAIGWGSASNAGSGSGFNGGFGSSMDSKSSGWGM
# Assay: RNA Bind-n-Seq with designed 260-mer pool; 25 mM Tris-HCl, 150 mM KCl, 3 mM MgCl2, BSA (printed 500 mg/mL), 20 units/mL SUPERase IN; pH not stated; 500 nM RNA pool, 1 h, 4 C; TDP-43 5, 50, 500 nM; high values mean tight binding
# Settings: protein: recombinant; tags: SBP (GST cleaved off with PreScission; pGEX-GST-SBP)
# Method in brief: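 Binding (R) is the ratio of each oligo's mapped-read-normalized abundance in the bound fraction to its abundance in the input. To obtain it, SBP-tagged recombinant TDP-43 (5, 50 or 500 nM) on streptavidin beads was incubated with 500 nM of an in vitro-transcribed 260-nt 3′ UTR oligo pool for 1 h at 4 °C in 25 mM Tris-HCl, 150 mM KCl, 3 mM MgCl2, BSA and SUPERase IN. The RNA retained after washing was released with biotin, then reverse transcribed, amplified by PCR and sequenced.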
row,Binder,binding signal
1,B1,0.189 R (bound/input frequency ratio)
2,B2,0.367 R (bound/input frequency ratio)
3,B3,1.65 R (bound/input frequency ratio)
4,B4,0.983 R (bound/input frequency ratio)
5,B5,2.29 R (bound/input frequency ratio)
6,B6,0.437 R (bound/input frequency ratio)
7,B7,8.87 R (bound/input frequency ratio)
8,B8,2.07 R (bound/input frequency ratio)
9,B9,8.63 R (bound/input frequency ratio)

# Reference: publication PMC12864922, “TDP-43 directly inhibits mRNA accumulation in neurites through modulation of mRNA stability”
